Results: PubChem BioAssay (Tox21)
Records with an inconclusive call do not appear. Active and inactive are the calls of the source. Calls follow the shape of the dose curve; as a rule, active = well fitted curve in the direction sought with a large enough effect in the repeat runs; inconclusive = weak or mixed curves; inactive = no such curve, though single readings can be large; an effect the other way counts as inactive or inconclusive.

Columns and labels:
[1] = Human pregnane X receptor (PXR) small molecule agonists, qHTS cell viability counter screen (AID 1346977); also: nearly all actives have a fitted effect of over 50% in size; also: potency is read from the fitted curve at half-maximal effect
Outline: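 Cytotoxicity counter screen run in the same wells as the PXR luciferase assay, using PXR-Luc HepG2 cells in charcoal-stripped serum medium. Viability: CellTiter-Fluor fluorescence after 24hr compound treatment.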

[2] = Caspase-3/7 induction in HepG2 cells by small molecules, qHTS assay (AID 1346978); also: nearly all actives have a fitted effect of over 15% in size
Outline: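 Wild-type HepG2 cells, 2,000/well, settled 5 hr at 37 C and 5% CO2, then compound-treated for 17 hr; caspase-3/7 activity read by luminescent Caspase-Glo 3/7 after 30 min at room temperature.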

[3] = Caspase-3/7 induction in CHO-K1 cells by small molecules, qHTS cell viability counter screen (AID 1346979); also: nearly all actives have a fitted effect of over 35% in size; also: potency is read from the fitted curve at half-maximal effect
Outline: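 Cytotoxicity counter screen run in parallel with the caspase-3/7 assay: CHO-K1 cells, 16hr compound treatment at 37C, then CellTiter-Fluor for 1hr before fluorescence reading.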

[4] = Caspase-3/7 induction in CHO-K1 cells by small molecules, qHTS assay (AID 1346980); also: nearly all actives have a fitted effect of over 15% in size
Outline: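 Wild-type CHO-K1 cells exposed to compounds for 17hr at 37 C, 5% CO2. Caspase-3/7 activity then measured by Caspase-Glo 3/7 luminescence after 30min at room temperature.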

[5] = Caspase-3/7 induction in HepG2 cells by small molecules, qHTS cell viability counter screen (AID 1346981); also: nearly all actives have a fitted effect of over 30% in size; also: potency is read from the fitted curve at half-maximal effect
Outline: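 Wild-type HepG2 cells, 2,000/well, settled 5 hr at 37 C, 5% CO2 before compound addition. Viability read by CellTiter-Fluor fluorescence, reagent added after 16 hr compound exposure, then 1 hr at 37C, in the same wells as the caspase read.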

[6] = target: Nuclear receptor subfamily 1 group I member 2 (Rattus norvegicus) (UniProt Q9R1A7); experiment: Rat pregnane X receptor (rPXR) activation by small molecules, qHTS assay (AID 1346983); conditions: rPXR luciferase reporter cells, One-Glo luminescence, 24 h; max activation: hits give high values; also: nearly all actives have a fitted effect of over 20% in size
Sequence of Nuclear receptor subfamily 1 group I member 2 (Rattus norvegicus) (Q9R1A7 whole entry, looked up): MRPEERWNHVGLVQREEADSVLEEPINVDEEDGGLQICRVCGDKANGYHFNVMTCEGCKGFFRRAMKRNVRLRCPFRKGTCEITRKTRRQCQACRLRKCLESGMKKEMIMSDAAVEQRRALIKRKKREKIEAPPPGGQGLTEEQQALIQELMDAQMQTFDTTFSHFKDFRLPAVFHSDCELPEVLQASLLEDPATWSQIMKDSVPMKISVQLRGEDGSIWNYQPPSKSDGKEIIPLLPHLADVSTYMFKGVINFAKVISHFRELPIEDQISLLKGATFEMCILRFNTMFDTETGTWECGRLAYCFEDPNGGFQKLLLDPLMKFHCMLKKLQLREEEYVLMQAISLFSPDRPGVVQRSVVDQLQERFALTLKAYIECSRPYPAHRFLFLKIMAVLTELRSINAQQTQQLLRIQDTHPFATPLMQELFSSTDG
Outline: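 Cell-based rPXR activation assay: rPXR cells, 2,000 per well, rested 5hr at 37 C, then exposed to compounds in DMSO for 24 hr at 37 C. Luciferase activity read by One-Glo luminescence after 30 min at room temperature.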

[7] = target: Nuclear receptor subfamily 1 group I member 2 (Homo sapiens) (UniProt O75469); experiment: CYP3A4 induction through human pregnane X receptor (PXR) by small molecules, qHTS assay (AID 1346984); also: nearly all actives have a fitted effect of over 40% in size
Sequence of Nuclear receptor subfamily 1 group I member 2 (Homo sapiens) (O75469 whole entry, looked up): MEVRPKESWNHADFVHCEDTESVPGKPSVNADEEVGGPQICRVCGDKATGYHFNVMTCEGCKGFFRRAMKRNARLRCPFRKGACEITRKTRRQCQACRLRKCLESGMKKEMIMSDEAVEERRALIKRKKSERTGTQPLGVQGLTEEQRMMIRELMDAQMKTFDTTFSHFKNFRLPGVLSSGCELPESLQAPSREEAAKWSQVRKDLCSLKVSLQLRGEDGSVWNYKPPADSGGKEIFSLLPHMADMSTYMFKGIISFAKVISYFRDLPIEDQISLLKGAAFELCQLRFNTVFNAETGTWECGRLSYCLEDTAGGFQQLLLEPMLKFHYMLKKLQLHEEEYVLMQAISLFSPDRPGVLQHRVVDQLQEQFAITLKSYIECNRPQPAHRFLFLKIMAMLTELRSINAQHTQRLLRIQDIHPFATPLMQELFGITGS
Outline: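 DPX-2 HepG2 cells carrying a PXR response element and CYP3A4-promoter luciferase construct, treated with compounds 24 hr at 37C. Then P450-Glo CYP3A4 Luciferin-IPA substrate (3uM final) for 3 hr at 37C, One-Glo added, luminescence read.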

[8] = target: Nuclear receptor subfamily 1 group I member 2 (Homo sapiens) (UniProt O75469); experiment: Human pregnane X receptor (PXR) activation by small molecules, qHTS assay (AID 1346985); also: nearly all actives have a fitted effect of over 40% in size
Outline: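 DPX-2 cells (HepG2 co-transfected with a PXR response element and a CYP3A4-promoter luciferase construct) were seeded at 2,000 per well, rested 5 hr at 37C, then exposed to DMSO-dissolved compounds for 24 hr. Activation was read as luciferase luminescence.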

[9] = target: Cytochrome P450 2D6 (Homo sapiens) (UniProt P10635); experiment: Cytochrome P450 Family 2 Subfamily D Member 6 (CYP2D6) small molecule antagonists: luciferase reporter qHTS assay (AID 1671196); also: nearly all actives have a fitted effect of over 50% in size; also: potency is read from the fitted curve at half-maximal effect
Sequence of Cytochrome P450 2D6 (Homo sapiens) (P10635 whole entry, looked up): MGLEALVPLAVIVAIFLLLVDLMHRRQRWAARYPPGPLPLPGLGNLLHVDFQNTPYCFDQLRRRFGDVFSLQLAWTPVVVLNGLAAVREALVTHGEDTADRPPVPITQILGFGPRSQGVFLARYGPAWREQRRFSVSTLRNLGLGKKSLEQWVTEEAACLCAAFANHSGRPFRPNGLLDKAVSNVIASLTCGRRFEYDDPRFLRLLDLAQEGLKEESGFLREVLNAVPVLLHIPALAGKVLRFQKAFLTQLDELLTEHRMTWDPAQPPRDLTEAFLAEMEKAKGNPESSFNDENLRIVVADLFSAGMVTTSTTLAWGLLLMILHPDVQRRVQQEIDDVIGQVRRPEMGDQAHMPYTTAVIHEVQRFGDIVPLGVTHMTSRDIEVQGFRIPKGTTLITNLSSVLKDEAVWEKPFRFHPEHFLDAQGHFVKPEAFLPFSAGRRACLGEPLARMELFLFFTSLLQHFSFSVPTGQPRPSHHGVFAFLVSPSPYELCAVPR
Outline: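 Cell-free P450-Glo system: CYP2D6 with proluciferin substrate was pre-incubated with compound for 10 min, then reacted with NADPH regeneration for 1 h at room temperature. Luciferin product was detected after 20 min, and data were reported as relative luminescence units.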

[10] = target: Cytochrome P450 2C9 (Homo sapiens) (UniProt P11712); experiment: Cytochrome P450 Family 2 Subfamily C Member 9 (CYP2C9) small molecule antagonists: luciferase reporter qHTS assay (AID 1671198); also: nearly all actives have a fitted effect of over 50% in size; also: potency is read from the fitted curve at half-maximal effect
Sequence of Cytochrome P450 2C9 (Homo sapiens) (P11712 whole entry, looked up): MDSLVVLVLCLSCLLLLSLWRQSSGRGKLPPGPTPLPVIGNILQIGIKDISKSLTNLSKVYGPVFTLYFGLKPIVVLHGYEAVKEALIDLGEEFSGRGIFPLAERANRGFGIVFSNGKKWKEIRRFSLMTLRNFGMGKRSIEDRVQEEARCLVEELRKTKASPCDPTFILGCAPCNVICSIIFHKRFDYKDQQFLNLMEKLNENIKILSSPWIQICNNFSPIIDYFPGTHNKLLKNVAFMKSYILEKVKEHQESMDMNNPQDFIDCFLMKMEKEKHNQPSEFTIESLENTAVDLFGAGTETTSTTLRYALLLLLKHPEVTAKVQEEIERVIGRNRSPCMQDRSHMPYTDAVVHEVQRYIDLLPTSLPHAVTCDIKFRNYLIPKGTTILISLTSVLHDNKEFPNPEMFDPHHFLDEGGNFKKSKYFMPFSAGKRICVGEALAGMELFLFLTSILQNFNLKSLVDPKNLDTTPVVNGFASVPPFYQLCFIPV
Outline: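 P450-Glo proluciferin substrate with CYP2C9 enzyme; 10 min RT preincubation, then NADPH regeneration 1 h at 37C; luciferin detection reagent 20 min RT, luminescence in relative luminescence units.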

[11] = target: Voltage-gated inwardly rectifying potassium channel KCNH2 (Homo sapiens) (UniProt Q12809); experiment: Human Ether-a-go-go-Related Gene (hERG) channel small molecule antagonists: fluorescence cell-based qHTS assay (AID 1671200);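 also: hERG-expressing U2OS cells given a thallium stimulus after FluxOR II dye loading; series mostly up to about 77 µM; nearly all actives have a fitted effect of over 50% in size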
Sequence of Voltage-gated inwardly rectifying potassium channel KCNH2 (Homo sapiens) (Q12809 whole entry, looked up): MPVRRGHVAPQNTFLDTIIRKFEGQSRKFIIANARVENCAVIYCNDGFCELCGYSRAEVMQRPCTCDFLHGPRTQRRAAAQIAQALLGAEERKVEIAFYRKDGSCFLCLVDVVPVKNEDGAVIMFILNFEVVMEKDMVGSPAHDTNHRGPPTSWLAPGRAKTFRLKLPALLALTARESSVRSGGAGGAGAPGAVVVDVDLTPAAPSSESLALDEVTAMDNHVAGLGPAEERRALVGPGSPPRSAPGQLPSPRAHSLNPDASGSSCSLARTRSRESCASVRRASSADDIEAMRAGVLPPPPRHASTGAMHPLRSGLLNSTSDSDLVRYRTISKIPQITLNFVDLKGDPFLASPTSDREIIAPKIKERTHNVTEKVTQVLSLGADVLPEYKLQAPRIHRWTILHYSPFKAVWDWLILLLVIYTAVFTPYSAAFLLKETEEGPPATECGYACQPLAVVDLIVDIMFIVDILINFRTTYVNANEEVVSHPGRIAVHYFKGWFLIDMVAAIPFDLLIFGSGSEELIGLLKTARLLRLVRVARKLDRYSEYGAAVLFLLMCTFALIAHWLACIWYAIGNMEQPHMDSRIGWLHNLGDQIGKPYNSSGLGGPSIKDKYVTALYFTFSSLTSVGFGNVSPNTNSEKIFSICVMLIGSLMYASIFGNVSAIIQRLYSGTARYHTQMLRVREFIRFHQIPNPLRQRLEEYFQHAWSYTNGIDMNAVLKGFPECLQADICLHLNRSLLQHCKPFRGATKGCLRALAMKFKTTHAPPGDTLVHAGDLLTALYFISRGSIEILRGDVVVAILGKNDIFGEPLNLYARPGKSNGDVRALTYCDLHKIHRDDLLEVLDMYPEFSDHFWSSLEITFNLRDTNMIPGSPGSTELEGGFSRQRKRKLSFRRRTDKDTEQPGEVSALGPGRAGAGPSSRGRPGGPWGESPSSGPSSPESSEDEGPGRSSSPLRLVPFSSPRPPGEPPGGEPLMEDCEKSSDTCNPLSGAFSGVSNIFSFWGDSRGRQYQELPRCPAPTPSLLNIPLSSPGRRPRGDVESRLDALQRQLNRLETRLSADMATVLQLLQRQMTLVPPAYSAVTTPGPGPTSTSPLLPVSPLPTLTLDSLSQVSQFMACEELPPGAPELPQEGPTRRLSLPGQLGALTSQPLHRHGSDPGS
Outline: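 Fluorescence at 540 nm emission (480 nm excitation) was recorded kinetically for 2 min at 1-second intervals once the thallium-containing stimulus reached cells previously loaded with FluxOR II dye.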

[12] = target: Cytochrome P450 3A4 (Homo sapiens) (UniProt P08684); experiment: Cytochrome P450 Family 3 Subfamily A Member 4 (CYP3A4) small molecule antagonists: luciferase reporter qHTS assay (AID 1671201); also: nearly all actives have a fitted effect of over 50% in size; also: potency is read from the fitted curve at half-maximal effect
Sequence of Cytochrome P450 3A4 (Homo sapiens) (P08684 whole entry, looked up): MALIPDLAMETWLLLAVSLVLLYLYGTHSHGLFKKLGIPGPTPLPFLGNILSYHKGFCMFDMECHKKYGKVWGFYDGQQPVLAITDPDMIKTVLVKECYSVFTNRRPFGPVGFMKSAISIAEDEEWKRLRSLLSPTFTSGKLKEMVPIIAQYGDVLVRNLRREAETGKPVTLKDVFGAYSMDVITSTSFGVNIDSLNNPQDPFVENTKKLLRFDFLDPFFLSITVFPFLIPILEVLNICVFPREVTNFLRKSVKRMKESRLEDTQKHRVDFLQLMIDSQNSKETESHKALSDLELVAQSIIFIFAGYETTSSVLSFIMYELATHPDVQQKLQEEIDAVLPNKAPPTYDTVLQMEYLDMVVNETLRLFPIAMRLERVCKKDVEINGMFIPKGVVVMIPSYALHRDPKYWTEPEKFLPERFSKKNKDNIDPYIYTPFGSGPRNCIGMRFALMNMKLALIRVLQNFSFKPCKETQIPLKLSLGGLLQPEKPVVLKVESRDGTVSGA
Outline: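 qHTS, 1536-well. CYP3A4 + proluciferin substrate, cpd 10 min RT → NADPH regen 1 h RT → detection reagent 20 min → luminescence (RLU). Ketoconazole positive control.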

[13] = target: Cytochrome P450 2C19 (Homo sapiens) (UniProt P33261); experiment: Cytochrome P450 Family 2 Subfamily C Member 19 (CYP2C19) small molecule antagonists: luciferase reporter qHTS assay (AID 1671197); also: nearly all actives have a fitted effect of over 65% in size; also: potency is read from the fitted curve at half-maximal effect
Sequence of Cytochrome P450 2C19 (Homo sapiens) (P33261 whole entry, looked up): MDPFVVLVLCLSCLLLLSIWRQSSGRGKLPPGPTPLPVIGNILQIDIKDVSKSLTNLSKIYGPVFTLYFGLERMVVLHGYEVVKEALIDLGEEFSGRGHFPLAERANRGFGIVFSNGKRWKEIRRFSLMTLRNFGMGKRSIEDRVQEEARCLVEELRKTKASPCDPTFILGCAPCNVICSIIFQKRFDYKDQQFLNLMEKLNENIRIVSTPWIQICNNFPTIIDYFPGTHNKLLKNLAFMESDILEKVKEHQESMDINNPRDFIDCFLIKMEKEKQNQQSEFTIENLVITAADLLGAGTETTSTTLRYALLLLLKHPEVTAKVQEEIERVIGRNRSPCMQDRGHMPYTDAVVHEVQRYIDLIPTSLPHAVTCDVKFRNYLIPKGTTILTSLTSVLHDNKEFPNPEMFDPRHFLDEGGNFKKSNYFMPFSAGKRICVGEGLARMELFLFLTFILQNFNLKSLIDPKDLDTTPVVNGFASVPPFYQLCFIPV
Outline: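 Quantitative high-throughput screen of the Tox21 library using CYP2C19 with proluciferin substrate. Reaction: NADPH regeneration, 37C, 1 h, after 10 min compound preincubation at room temperature. Readout: luminescence.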

[14] = target: Cytochrome P450 1A2 (Homo sapiens) (UniProt P05177); experiment: Cytochrome P450 Family 1 Subfamily A Member 2 (CYP1A2) small molecule antagonists: luciferase reporter qHTS assay (AID 1671199); also: nearly all actives have a fitted effect of over 50% in size; also: potency is read from the fitted curve at half-maximal effect
Sequence of Cytochrome P450 1A2 (Homo sapiens) (P05177 whole entry, looked up): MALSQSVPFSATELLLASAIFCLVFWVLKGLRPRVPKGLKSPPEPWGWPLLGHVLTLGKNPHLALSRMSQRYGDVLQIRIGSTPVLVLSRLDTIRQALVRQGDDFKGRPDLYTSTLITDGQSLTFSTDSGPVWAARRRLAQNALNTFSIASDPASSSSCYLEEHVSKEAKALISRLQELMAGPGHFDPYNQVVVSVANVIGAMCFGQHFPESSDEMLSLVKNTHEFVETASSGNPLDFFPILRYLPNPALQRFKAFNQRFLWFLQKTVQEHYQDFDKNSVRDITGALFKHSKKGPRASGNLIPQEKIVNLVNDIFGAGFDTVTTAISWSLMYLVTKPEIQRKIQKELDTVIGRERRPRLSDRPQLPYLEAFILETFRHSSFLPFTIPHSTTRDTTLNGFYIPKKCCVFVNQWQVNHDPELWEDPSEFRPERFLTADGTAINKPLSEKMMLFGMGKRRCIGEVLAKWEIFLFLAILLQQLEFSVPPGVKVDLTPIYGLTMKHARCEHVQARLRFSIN
Outline: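 P450-Glo CYP1A2 enzyme–proluciferin substrate mix with compound 10 min at room temperature, then NADPH regeneration 1 h at room temperature. Luciferin detection reagent added, luminescence read after 20 min; furafylline positive control.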

[15] = target: Nuclear receptor subfamily 1 group I member 2 (Homo sapiens) (UniProt O75469); experiment: Human pregnane X receptor (PXR) small molecule agonists, qHTS assay (AID 1346982); also: nearly all actives have a fitted effect of over 35% in size; also: potency is read from the fitted curve at half-maximal effect
Outline: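 PXR-Luc HepG2 reporter cells (CYP3A4-driven luciferase) in 5% charcoal-stripped FBS medium, plated 5 h before compound addition, then treated 24 h at 37C. Luciferase read by ONE-Glo luminescence after 30 min at room temperature.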
% is scaled to controls: 0 for no effect and ±100 for the full control effect.

CC(=O)OC(C)C[N+](C)(C)C (configuration not stated)
inactive: Potency [1] | Potency [2] | Potency [3] | outcome [4] | Potency [5] | max activation [6] -2.41% | Potency [7] | Potency [8] | Potency [9] | Potency [10] | Potency [11] | Potency [12]

CC(C)c1ccc(C#N)cc1
inactive: Potency [1] | Potency [2] | Potency [3] | outcome [4] | Potency [5] | Potency [9] | Potency [13] | Potency [10] | Potency [14] | Potency [11] | Potency [12]

CCCCOCCOC(=O)c1cccnc1
inactive: Potency [1] | Potency [2] | Potency [3] | outcome [4] | Potency [5] | Potency [15] | Potency [11]

CC1=C2[C@@H]([C@H](C)CC[C@H]2/C=C(\C)C(=O)O)[C@H](O)C1
inactive: Potency [1] | Potency [2] | Potency [3] | outcome [4] | Potency [5] | Potency [15] | Potency [10] | Potency [14] | Potency [11]

Cc1ccc(S(=O)(=O)NC(=O)NC2CCCCC2)cc1
inactive: Potency [1] | Potency [2] | Potency [3] | outcome [4] | Potency [5] | max activation [6] -5.99% | Potency [7] | Potency [8] | Potency [9] | Potency [14] | Potency [11] | Potency [12]

CC(C)C(=O)OCCOc1ccccc1
active: Potency [13] 39.9 µM | Potency [10] 39.9 µM | Potency [14] 31.7 µM
inactive: Potency [1] | Potency [2] | Potency [3] | outcome [4] | Potency [5] | Potency [9] | Potency [11] | Potency [12]

O=C(C(=O)c1ccco1)c1ccco1
inactive: Potency [1] | Potency [2] | Potency [3] | outcome [4] | Potency [5] | Potency [15] | Potency [10] | Potency [11]
active: Potency [13] 80.4 µM | Potency [14] 35.9 µM

CCOCCC(=O)OCC
inactive: Potency [1] | Potency [2] | Potency [3] | outcome [4] | Potency [5] | Potency [15] | Potency [13] | Potency [10] | Potency [11] | Potency [12]

COc1cc(S(=O)(=O)Nc2ccccc2)c(OC)cc1N
active: Potency [15] 27.3 µM | Potency [10] 35.6 µM | Potency [14] 39.9 µM | Potency [12] 3.56 µM
inactive: Potency [1] | Potency [2] | Potency [3] | outcome [4] | Potency [5] | Potency [11]

CO[C@@H]1[C@@H](OC)[C@H](C)[C@@](O)(CC(=O)O)O[C@H]1[C@H](C)[C@H]1O[C@@]2(CC[C@@](C)([C@H]3CC[C@@](C)([C@@H]4O[C@@H]([C@H]5O[C@](C)(O)[C@H](C)C[C@@H]5C)C[C@@H]4OC4C[C@H](OC)[C@@H](OC)[C@H](C)O4)O3)O2)C[C@H](O)[C@H]1C (some centres not stated)
inactive: Potency [2] | outcome [4] | Potency [9] | Potency [13] | Potency [10] | Potency [14] | Potency [11]
active: Potency [1] 3.35 µM | Potency [3] 1.33 µM | Potency [5] 3.76 µM

Cc1cc(CCC(=O)OCCOCCOCCOC(=O)CCc2cc(C)c(O)c(C(C)(C)C)c2)cc(C(C)(C)C)c1O
inactive: Potency [1] | Potency [2] | Potency [3] | outcome [4] | Potency [5] | Potency [14] | Potency [11]
active: Potency [9] 9.78 µM | Potency [10] 0.617 µM | Potency [12] 2.46 µM
